Structures are written as SMILES. A number with no mark means an inactive call. Results filed as inconclusive are left out. The source made the active and inactive calls. Unless noted, calls come from the whole dose curve; as a rule, active = well fitted curve in the direction sought with a large enough effect; inconclusive = small, poorly fitted or top-dose-only effect, or another doubt; inactive = no such curve, though single readings can be large; an effect the other way counts as inactive or inconclusive.

Assay [1] has as its target Rap guanine nucleotide exchange factor 3 (Homo sapiens) (UniProt O95398). The assay is described as follows: Confirmatory qHTS for antagonist of cAMP-regulated guanine nucleotide exchange factor 3 (EPAC1) (AID 1645880). Note: nearly all actives have a fitted effect of over 55% in size. Note: potency is the fitted concentration of half-maximal effect. A digest of the protocol:
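Released BODIPY-GDP fluoresces less than Rap1-bound BODIPY-GDP; the signal is followed at 480/540 nm at 5-min intervals over 30 min, after 5 min at room temperature. Reactions contain 100 nM EPAC1, 250 nM RAP1B-BODIPY-GDP and 50 uM GDP; results are normalized to ATA and DMSO.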

The target is the same in assay [2]. The assay is described as follows: Confirmatory qHTS for agonist of cAMP-regulated guanine nucleotide exchange factor 3 (EPAC1) (AID 1645881).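 For activation: EPAC1 catalysed release of BODIPY-GDP from Rap1B seen as fluorescence loss; 100% = effect of cAMP agonist control.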 Note: nearly all actives have a fitted effect of over 75% in size. Note: potency is the fitted concentration of half-maximal effect.
Assay [3] has as its target Rap guanine nucleotide exchange factor 4 (Homo sapiens) (UniProt Q8WZA2). The assay is described as follows: Confirmatory qHTS for agonist of cAMP-regulated guanine nucleotide exchange factor 4 (EPAC2) (AID 1645884).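 Note: nucleotide exchange releases bodipy-GDP from Rap1 and this lowers its fluorescence; nearly all actives have a fitted effect of over 65% in size.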 Note: potency is the fitted concentration of half-maximal effect.
For assay [4] the target is unchanged. The assay is described as follows: Confirmatory qHTS for antagonist of cAMP-regulated guanine nucleotide exchange factor 4 (EPAC2) (AID 1645885; note: nearly all actives have a fitted effect of over 25% in size; note: potency is the fitted concentration of half-maximal effect). (Quantitative high-throughput screening tests each substance at several concentrations.)
The target of assay [5] is Rap guanine nucleotide exchange factor 3 (Homo sapiens) (UniProt O95398). The assay is described as follows: Counterscreen qHTS for antagonist of cAMP-regulated guanine nucleotide exchange factor 3 (EPAC1) (AID 1645888). Note: % of control where 0% means no effect. A digest of the protocol: (§1)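 Rap1B–BODIPY-GDP (250 nM) with 50 uM GDP; compounds pin-transferred to 9.74 nM–152 uM final (activator) or from 7.32 nM upwards (inhibitor). Fluorescence Ex/Em 480/540 nm read at 5 and 30 min, then after adding cAMP or buffer, at room temperature.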
Rap guanine nucleotide exchange factor 3 (Homo sapiens), sequence (O95398 whole entry, looked up): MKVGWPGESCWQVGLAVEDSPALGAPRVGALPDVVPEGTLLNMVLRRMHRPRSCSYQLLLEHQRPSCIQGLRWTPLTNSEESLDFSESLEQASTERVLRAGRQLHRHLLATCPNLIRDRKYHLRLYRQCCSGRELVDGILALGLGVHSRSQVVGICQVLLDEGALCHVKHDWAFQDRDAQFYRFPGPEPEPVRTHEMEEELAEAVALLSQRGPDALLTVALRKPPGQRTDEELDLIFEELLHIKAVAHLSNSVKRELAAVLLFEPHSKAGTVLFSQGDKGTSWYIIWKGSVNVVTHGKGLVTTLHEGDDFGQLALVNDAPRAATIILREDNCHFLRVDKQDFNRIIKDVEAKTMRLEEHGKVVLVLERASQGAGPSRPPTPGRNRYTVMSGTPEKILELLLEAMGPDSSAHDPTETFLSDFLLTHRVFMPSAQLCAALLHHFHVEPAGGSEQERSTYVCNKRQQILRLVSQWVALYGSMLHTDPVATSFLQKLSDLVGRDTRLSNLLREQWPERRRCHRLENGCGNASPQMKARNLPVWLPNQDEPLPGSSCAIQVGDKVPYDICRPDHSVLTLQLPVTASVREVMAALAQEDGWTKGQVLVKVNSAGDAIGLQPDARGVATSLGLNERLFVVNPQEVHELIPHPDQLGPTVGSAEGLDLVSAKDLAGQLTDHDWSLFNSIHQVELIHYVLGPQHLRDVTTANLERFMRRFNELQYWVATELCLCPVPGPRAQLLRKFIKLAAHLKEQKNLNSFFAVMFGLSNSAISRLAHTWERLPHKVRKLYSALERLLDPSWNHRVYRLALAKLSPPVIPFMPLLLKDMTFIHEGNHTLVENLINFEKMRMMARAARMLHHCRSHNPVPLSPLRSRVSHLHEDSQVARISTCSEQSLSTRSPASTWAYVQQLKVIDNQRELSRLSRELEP
Background: Counterscreens check selectivity or assay interference.

The target is the same in assay [6]. The assay is described as follows: Counterscreen qHTS for agonist of cAMP-regulated guanine nucleotide exchange factor 3 (EPAC1) (AID 1645889). For activation: % of control where 0% means no effect. Note: nearly all actives have a fitted effect of over 40% in size. Note: potency is the fitted concentration of half-maximal effect. A digest of the protocol: as §1
The nature of assay [7]: qHTS for Inhibitors of the vitamin D receptor (VDR): Hit Validation using a Texas Red Assay (AID 602201). Note: % is set by controls: 0 for no effect and ±100 for the full control effect. A digest of the protocol: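 Fluorescence polarization with 1.5 uM VDR-LBD, LG19078 and 7 nM Texas Red (final). After 2 hours at ambient temperature, read at Ex 595 nm/Em 615 nm.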
In assay [8] the target is Tumor susceptibility gene 101 protein (Homo sapiens) (UniProt Q99816). The assay is described as follows: qHTS Assay for Iinhibitors of HIV-1 Budding by Blocking the Interaction of PTAP/TSG101: Hit Validation (AID 651600). Note: potency is the fitted concentration of half-maximal effect; nearly all actives have a fitted effect of over 70% in size. A digest of the protocol: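 Measuring PTAP–Tsg101 interaction by FP: protein at 10 uM and fluorescent peptide at 50 nM (final), buffer 10 mM HEPES pH 7.5 with 0.15 M NaCl, 3 mM EDTA, 0.1 mM TCEP, 0.01% Tween 20; 20 min incubation, r.t.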
Tumor susceptibility gene 101 protein (Homo sapiens), sequence (Q99816 whole entry, looked up): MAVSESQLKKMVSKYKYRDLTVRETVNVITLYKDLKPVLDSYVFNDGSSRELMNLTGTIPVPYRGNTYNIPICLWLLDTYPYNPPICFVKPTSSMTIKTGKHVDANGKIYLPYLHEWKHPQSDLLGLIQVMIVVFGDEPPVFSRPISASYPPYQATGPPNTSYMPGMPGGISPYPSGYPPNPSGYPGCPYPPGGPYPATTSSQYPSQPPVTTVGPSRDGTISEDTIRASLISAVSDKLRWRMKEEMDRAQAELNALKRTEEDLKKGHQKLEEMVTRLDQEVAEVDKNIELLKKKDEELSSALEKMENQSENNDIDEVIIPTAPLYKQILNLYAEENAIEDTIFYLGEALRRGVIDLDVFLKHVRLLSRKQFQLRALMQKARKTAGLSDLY

A short description of assay [9]: AP1 Signaling Pathway (AID 357; active = well fitted curve in either direction with a large enough effect, not every such curve was filed as active;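 note: ME-180 reporter cells stimulated with EGF at its EC50 level; % is set by controls: 0 for no effect and ±100 for the full control effect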). A digest of the protocol: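 AP-1-bla ME-180 cells, Opti-MEM + 0.5% dialyzed FBS, plated overnight 37 °C. Cpd titration + EC50 EGF, 5 h 37 °C. CCF4 2.5 h RT; ex 405, em 460/530 ratio → %activity, AC50.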
The nature of assay [10]: NFAT Signaling Pathway (AID 444; active = well fitted curve in either direction with a large enough effect, not every such curve was filed as active;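 note: carbachol stimulus at about its EC50 of 1 µM final; % is set by controls: 0 for no effect and ±100 for the full control effect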). The conditions noted are these: Jurkat NFAT-bla M1, carbachol, beta-lactamase ratio, 5 h; at 17.2 µM (top of the series). A digest of the protocol: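 Jurkat cells with NFAT-driven β-lactamase reporter and co-expressed M1 receptor, stimulated with carbachol (final 1 uM, ~EC50), compound titration, 5 h at 37 °C. CCF4 loaded 1 h at RT; 460/530 nm ratio gave %activity and AC50.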

Assay [11] in a line: Stat Signaling Pathway (AID 446; active = well fitted curve in either direction with a large enough effect, not every such curve was filed as active;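 note: ME-180 cervical cancer cells given 40 pM IL-6 alongside compound; SIE-controlled beta-lactamase reporter measured as 460/530 nm FRET emission ratio; % is set by controls: 0 for no effect and ±100 for the full control effect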). Put shortly:
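Compound effects on IL-6-induced STAT reporter activity were measured in ME-180 cells. After overnight culture, cells were co-treated with 40 pM IL-6 for 5 hrs before beta-lactamase substrate loading at room temperature.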

Assay [12] has as its target Glucocorticoid receptor (Homo sapiens) (UniProt P04150). The assay is described as follows: GR-GFP Redistribution (AID 450;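 active = compounds whose dose series gives a full or clear partial fitted curve of increased nuclear translocation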; note: potency is the fitted concentration of half-maximal effect). Particulars: U2OS GR-GFP nuclear translocation, laser cytometry, 2 h.

Rap guanine nucleotide exchange factor 4 (Homo sapiens), sequence (Q8WZA2 whole entry, looked up): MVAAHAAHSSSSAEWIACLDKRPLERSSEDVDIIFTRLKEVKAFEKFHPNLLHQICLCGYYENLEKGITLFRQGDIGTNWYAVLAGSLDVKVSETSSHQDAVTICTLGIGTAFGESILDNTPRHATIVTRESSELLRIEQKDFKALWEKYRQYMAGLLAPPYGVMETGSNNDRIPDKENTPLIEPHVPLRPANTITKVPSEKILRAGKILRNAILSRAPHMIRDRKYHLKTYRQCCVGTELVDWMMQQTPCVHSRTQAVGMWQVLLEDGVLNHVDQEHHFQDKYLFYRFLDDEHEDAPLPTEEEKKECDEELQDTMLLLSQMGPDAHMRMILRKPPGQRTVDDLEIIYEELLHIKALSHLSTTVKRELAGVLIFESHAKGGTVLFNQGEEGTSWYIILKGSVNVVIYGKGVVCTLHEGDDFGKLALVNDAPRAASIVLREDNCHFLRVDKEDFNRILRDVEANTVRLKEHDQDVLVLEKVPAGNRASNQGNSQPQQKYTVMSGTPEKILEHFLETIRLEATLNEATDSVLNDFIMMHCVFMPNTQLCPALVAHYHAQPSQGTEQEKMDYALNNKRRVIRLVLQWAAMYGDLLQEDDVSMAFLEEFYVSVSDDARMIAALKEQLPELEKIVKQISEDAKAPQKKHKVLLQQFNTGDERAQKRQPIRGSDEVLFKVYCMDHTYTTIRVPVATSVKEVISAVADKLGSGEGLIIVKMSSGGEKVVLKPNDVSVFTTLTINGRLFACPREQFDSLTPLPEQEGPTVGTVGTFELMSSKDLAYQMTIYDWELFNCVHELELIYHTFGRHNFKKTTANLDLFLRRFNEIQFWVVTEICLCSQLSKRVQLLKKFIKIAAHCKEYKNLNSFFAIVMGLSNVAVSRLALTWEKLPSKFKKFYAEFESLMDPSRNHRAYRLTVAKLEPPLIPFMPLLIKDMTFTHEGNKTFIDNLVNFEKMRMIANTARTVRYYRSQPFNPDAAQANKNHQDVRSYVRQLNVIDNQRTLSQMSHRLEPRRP
Glucocorticoid receptor (Homo sapiens), sequence (P04150 whole entry, looked up): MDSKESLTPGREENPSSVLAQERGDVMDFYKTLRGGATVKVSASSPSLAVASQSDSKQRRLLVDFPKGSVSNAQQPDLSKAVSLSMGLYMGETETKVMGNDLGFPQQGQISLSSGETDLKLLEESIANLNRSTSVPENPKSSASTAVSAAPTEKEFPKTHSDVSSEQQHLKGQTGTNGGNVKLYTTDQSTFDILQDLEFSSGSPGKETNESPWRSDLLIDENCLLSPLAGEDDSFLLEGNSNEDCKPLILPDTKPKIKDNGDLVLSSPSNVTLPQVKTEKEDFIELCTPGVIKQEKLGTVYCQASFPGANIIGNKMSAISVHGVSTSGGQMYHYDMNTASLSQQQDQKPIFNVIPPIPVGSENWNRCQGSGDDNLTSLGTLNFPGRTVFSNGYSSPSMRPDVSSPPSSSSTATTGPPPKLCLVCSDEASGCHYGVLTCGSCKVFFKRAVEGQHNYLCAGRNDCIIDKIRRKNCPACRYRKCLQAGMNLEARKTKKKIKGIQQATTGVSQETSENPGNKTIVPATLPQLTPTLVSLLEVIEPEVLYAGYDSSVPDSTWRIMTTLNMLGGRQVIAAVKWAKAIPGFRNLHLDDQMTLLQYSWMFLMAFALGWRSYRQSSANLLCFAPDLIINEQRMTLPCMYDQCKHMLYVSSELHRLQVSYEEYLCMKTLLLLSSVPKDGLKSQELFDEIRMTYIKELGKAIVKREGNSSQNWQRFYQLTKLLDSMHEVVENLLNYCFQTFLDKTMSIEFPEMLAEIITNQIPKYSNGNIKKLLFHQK

With `COc1ccc(OCC(=O)N2CCN(CC3CC4C=CC3C4)CC2)cc1` (stereo unspecified), the Potency entry in assay [1] and in assay [2] was “inactive” throughout. Moreover, the activation is 6.59% [at 17.1 µM, percent relative to cAMP agonist control] in assay [3] and 5.29% [at 30.8 µM] in assay [6]. Moreover, the activity change, negative = inhibition in assay [4] was 6.27% [at 12.7 µM]; in [5], -7.66% [at 30.8 µM].
For the compound `O=Cc1c(C(=O)O)n(Cc2ccc(Cl)cc2)c2ccccc12`, the Potency entry in [1], in [2] and in [3] was “inactive” in each case. Besides, the Potency is 42.6 µM (active) in assay [4] and 15.8 µM (active) in [6]. In addition, the result in assay [5] was inactive.
Turning to `O=C1NC(=S)NC(=O)C1=Cc1cccn1-c1ccc(O)cc1`, the Potency result in [7] and in assay [2] was “inactive” throughout. In addition, the Potency in assay [1] is 3.55 µM (active). Also, in assay [3], the activation was 2.5% [at 17.1 µM, percent relative to cAMP agonist control]. Also, the activity change, negative = inhibition was -7.44% [at 12.7 µM] in assay [4] and -4.08% [at 30.8 µM] in [5].
Regarding `O=[N+]([O-])c1ccc(NCc2ccccc2)c2nonc12`, the Potency in assay [8] is 1.03 µM (active); in assay [2], 8.91 µM (active); in [3] it was 100 µM (active); in assay [6] it was 22.4 µM (active). The Potency entry in assay [1] and in assay [4] was “inactive” each time.
Turning to `CCc1nc2ccccc2c(=O)n1-c1ccccc1OC`, the Potency result in assay [1], in [2], in assay [3] and in [6] was “inactive” each time. Moreover, in assay [4], the Potency was 33.8 µM (active). Further, the compound was classed as inactive in assay [5].
Take `Cn1cc(C=C2C(=O)NC(=O)NC2=O)c2ccccc21`: the Potency result in [1] and in [6] was “inactive” in each case. Besides, the Potency in assay [2] was 79.4 µM (active); in assay [3], 63.1 µM (active); in assay [4], 75.7 µM (active). In addition, the call in assay [5] was inactive.
`CCCCn1c(O)c(C=NCCN2CCCCC2)c(=O)[nH]c1=O`: the call in assay [9], in assay [11] and in assay [5] was inactive. Further, the activity change, negative = inhibition in assay [10] is -9.1%. For the same compound, the Potency in assay [12] was > 20.6 µM; in assay [4], 75.7 µM (active). The Potency entry in assay [1], in [2], in assay [3] and in [6] was “inactive” each time.
